Source: PubChem
Most compounds without a hit are left out; they make up all but 20% or so of the library.
HCMV antiviral – human cytomegalovirus inhibition | HFF cells, HCMV-luciferase reporter, 72 h; stronger effect = lower value | activity change, negative = inhibition, % at 57.5 µM | actives 4.5% (n = 410,000) | AID 1259415; in the data active = activity change below about -60%; inconclusive = no clear call, values can overlap the other calls; inactive = above about -39%
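Human foreskin fibroblasts infected with luciferase-reporter HCMV at MOI 1 PFU/cell, compounds at two doses. Luciferase measured 72 h post infection; normalized to buffer-only basal and Salinomycin (10uM) controls.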
Pf growth 96h – P. falciparum growth inhibition at 96 hour, primary screen for plastid delayed-death inhibitors | Potency, µM (titrated, usually from 28.7 µM), most hits filed as inhibitors | P. falciparum luciferase reporter growth, 96 h | AID 504834 | actives 6.9% (n = 320,000)
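Cell-based qHTS: luciferase-tagged P. falciparum in erythrocytes (2% hematocrit, 0.05% parasitemia final) incubated with compounds for 96 hours, 37 C, 5% CO2; luciferase detection reagent then added and luminescence measured.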
Cycloheximide cs – counter-screen for Shiga toxin inhibitors: cycloheximide protein synthesis inhibition | AID 2314 | cell reporter, cycloheximide protein synthesis inhibition counterscreen | actives 12% (n = 300,000) | max response, %; in the data active = max response mostly above about 13%, no sharp cut-off; inactive = mostly below about 14%; also: read at 38.3 µM for the half of the compounds with a filed dose
Shiga inhibitor – Shiga toxin inhibition | actives 9.2% (n = 290,000) | inhibition, % at 38.7 µM | Vero cells, Shiga toxin protein synthesis inhibition reporter; in the data active = inhibition mostly above about 28%, no sharp cut-off; inactive = mostly below about 43%
Pf growth 48h – inhibits P. falciparum growth in the first generation, 48 h. Potency, µM (series often up to 28.7 µM), most hits filed as inhibitors. P. falciparum luciferase growth in erythrocytes, 48 h. AID 504832. actives 5.9% (n = 310,000)
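Read-out is firefly luciferase luminescence from an integrated reporter in P. falciparum, so falling signal marks reduced parasite growth. Infected erythrocytes were at 2% hematocrit and 0.1% parasitemia (final) in Albumax-supplemented RPMI 1640.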
Numbers stand for hits. Unless noted, calls follow the shape of the dose curve; as a rule, active = well fitted inhibition curve with a large enough effect; inconclusive = small, poorly fitted or top-dose-only effect, or another doubt; inactive = no such curve, though single readings can be large or run the other way.

Screening CC1(C)C[C@H]2C3=CCC4[C@@]5(C)CC[C@H](O)[C@@](C)(CO)C5CC[C@@]4(C)[C@]3(C)C[C@@H](O)[C@@]2(CO)[C@@H](O)[C@@H]1O (some centres not stated) returned HCMV antiviral -73.
Screening O=C(CCl)N1CCCC1c1ccc2c(c1)OCCO2 (configuration not stated) returned HCMV antiviral inconclusive, Pf growth 96h inconclusive, Cycloheximide cs inactive, Shiga inhibitor inactive and Pf growth 48h inconclusive.
For O=C1CC(Sc2nnc(-c3ccccc3O)o2)C(=O)N1c1ccccc1 (configuration not stated) the results were HCMV antiviral inactive, Pf growth 96h inactive, Cycloheximide cs inactive, Shiga inhibitor inactive and Pf growth 48h inactive.
`O=C(C1CCN(Cc2ccc(OCc3ccccc3)cc2)CC1)N1CCCC1` gave HCMV antiviral inactive, Cycloheximide cs 27, Shiga inhibitor inactive and Pf growth 48h inactive.
`Cc1ccc2c(C(=O)CN3CCN(C4CCCCC4)CC3)c(C)[nH]c2c1` gave HCMV antiviral inactive, Pf growth 96h inactive, Cycloheximide cs inactive, Shiga inhibitor inactive and Pf growth 48h 2.62µM.
Nc1nc2c(c(=O)[nH]1)N(C=O)[C@H](CNc1ccc(C(=O)N[C@@H](CCC(=O)O)C(=O)O)cc1)CN2 was read as Pf growth 96h inactive and Pf growth 48h inactive.
`COc1ccc(C(=O)NC2CCN(C(=O)Nc3ccccc3Cl)CC2)cc1` gave HCMV antiviral inactive, Pf growth 96h inactive, Cycloheximide cs inactive, Shiga inhibitor inactive and Pf growth 48h inconclusive.
For CCCOc1ccccc1OCC(=O)Nc1ccc(S(=O)(=O)N2CCCCC2)cc1 the results were HCMV antiviral inactive, Pf growth 96h 10.4µM and Pf growth 48h inconclusive.
For Cc1ccccc1-c1ccc(Nc2ccc(N3CCOCC3)cc2)nn1 the results were Pf growth 96h inactive, Cycloheximide cs 29.4, Shiga inhibitor inactive and Pf growth 48h inconclusive.
Cc1cccnc1NCc1ccc(O)c2ncccc12 was read as HCMV antiviral inconclusive, Pf growth 96h inactive, Cycloheximide cs inactive, Shiga inhibitor inactive and Pf growth 48h inconclusive.
Cc1ccc(S(=O)(=O)N2CCCC2)cc1C(=O)O was read as HCMV antiviral inactive, Cycloheximide cs inactive, Shiga inhibitor inactive and Pf growth 48h inactive.
For COc1cccc2c1C(=O)c1c(O)c3c(c(O)c1C2=O)C[C@@](O)(C(=O)CO)C[C@@H]3OC1CC(N)C(O)C(C)O1 (some centres not stated) the results were HCMV antiviral -99.3, Pf growth 96h 0.0675µM and Pf growth 48h 0.426µM.
Screening COc1ccc(OCC(=O)Nc2ccncc2)cc1 returned HCMV antiviral inactive, Pf growth 96h inactive, Cycloheximide cs inactive, Shiga inhibitor inactive and Pf growth 48h inactive.
`CCN(CC)c1ccc(/C=C/C(=O)c2cccnc2)cc1` gave HCMV antiviral inactive, Pf growth 96h inconclusive, Cycloheximide cs inactive, Shiga inhibitor inactive and Pf growth 48h 0.93µM.
`NC1=CC(=O)c2cccc3cccc1c23` gave Pf growth 96h inactive, Cycloheximide cs inactive, Shiga inhibitor inactive and Pf growth 48h 2.9µM.
`O=S(=O)(c1ccccc1)c1nnn2c1nc(NC1CCN(Cc3ccccc3)CC1)c1cc(Cl)ccc12` gave HCMV antiviral inactive, Pf growth 96h inactive, Cycloheximide cs inactive, Shiga inhibitor inactive and Pf growth 48h 0.66µM.
Nc1cc(N)nc(SCC(=O)Nc2ccc3c(c2)OCCCO3)n1 was read as HCMV antiviral inactive, Cycloheximide cs 23, Shiga inhibitor inactive and Pf growth 48h inactive.
For O=C(CC(SCc1ccco1)c1ccc(O)cc1)c1cccs1 (configuration not stated) the results were HCMV antiviral inactive, Pf growth 96h inactive, Cycloheximide cs 37, Shiga inhibitor 115 and Pf growth 48h inactive.
O=C(C1CC1)N1CCc2cc(Br)cc(S(=O)(=O)NCCCN3CCCC3)c21 was read as HCMV antiviral inactive, Pf growth 96h 9.3µM, Cycloheximide cs inactive, Shiga inhibitor inactive and Pf growth 48h inactive.
COc1cc(OC)c(NC(=O)CN(C)S(=O)(=O)c2ccc3c(c2)CCCC(=O)N3)cc1Cl was read as HCMV antiviral inactive.
CCC1CCCCN1C(=O)CCc1nnc(Cc2c[nH]c3ccccc23)o1 (configuration not stated) was read as HCMV antiviral inactive, Pf growth 96h inconclusive, Cycloheximide cs inactive, Shiga inhibitor 31 and Pf growth 48h inactive.
For c1ccc2c(c1)ncn2CCCCOc1ccc2c(c1)CCC2 the results were HCMV antiviral inactive, Pf growth 96h 5.86µM, Cycloheximide cs 18.0 and Shiga inhibitor inactive.
COCCCNC(=O)c1ccc(CS(=O)(=O)c2ccc(OC)cc2)o1 was read as HCMV antiviral inactive, Pf growth 96h 10µM, Cycloheximide cs inactive, Shiga inhibitor inactive and Pf growth 48h inactive.
Screening Cc1ccc(NC(=O)c2oc3ccccc3c2NC(=O)c2cc3ccccc3o2)cc1 returned HCMV antiviral inactive.
For Cc1ccc(NC(=O)CN2C(=O)CC(c3ccco3)Sc3ccccc32)cc1Cl (configuration not stated) the results were HCMV antiviral inactive.
O=Cc1cccc(OCc2cccc3ccccc23)c1 was read as HCMV antiviral inactive, Pf growth 96h inactive, Cycloheximide cs 34, Shiga inhibitor 63 and Pf growth 48h inactive.
O=C(c1ccc([N+](=O)[O-])cc1)N1CCOC12CCN(c1ncc(C(F)(F)F)cc1Cl)CC2 was read as HCMV antiviral inactive, Pf growth 96h inactive, Cycloheximide cs inactive, Shiga inhibitor inactive and Pf growth 48h inactive.
`CC(C)(C)C(=O)N1CCN(c2ncccc2C(F)(F)F)CC1` gave HCMV antiviral inactive, Pf growth 96h inactive, Cycloheximide cs inactive, Shiga inhibitor inactive and Pf growth 48h inconclusive.
Screening C=C1C(=O)OC2CC3(C)OC3CCC(C)=CC(OC(C)=O)C12 (configuration not stated) returned HCMV antiviral inactive.
Screening CCCCc1ccc(NC(=S)NCc2cccnc2)cc1 returned HCMV antiviral -77.0, Pf growth 96h inactive, Cycloheximide cs inactive, Shiga inhibitor inactive and Pf growth 48h inactive.
`Cc1cccc(-n2ncc3c(N4CCCC(C)C4)ncnc32)c1` (configuration not stated) gave HCMV antiviral inactive.
Screening CCOC(=O)c1sc(-c2cccs2)nc1C returned HCMV antiviral inactive, Pf growth 96h inactive, Cycloheximide cs 43, Shiga inhibitor 130 and Pf growth 48h inactive.
For CN(C)C=Nc1ccc2nn(-c3ccccc3)nc2c1 the results were HCMV antiviral inactive, Pf growth 96h inactive, Cycloheximide cs 43.4, Shiga inhibitor 92.7 and Pf growth 48h inactive.
For Cc1ccc(C)c(OC(=O)c2ccncc2)c1 the results were HCMV antiviral inactive, Pf growth 96h inconclusive, Cycloheximide cs inactive, Shiga inhibitor inactive and Pf growth 48h inactive.
Screening CCN(CC)c1ccc(/C=N/NC(=O)c2nnn(-c3nonc3N)c2C(C)C)c(O)c1 returned HCMV antiviral -102, Pf growth 96h 7.4µM, Cycloheximide cs inactive, Shiga inhibitor inactive and Pf growth 48h 3.7µM.
`COc1ccccc1Cc1c(-c2ccc(Cl)cc2)nc2ccc(Br)cn12` gave HCMV antiviral inactive.
